CHX counter: Cycloheximide Counterscreen for Small Molecule Inhibitors of Shiga Toxin | max response, % | hit rate 12% among 300,000 | cell reporter, cycloheximide protein synthesis inhibition counterscreen; in the data active = max response mostly above about 13%, no sharp cut-off; inactive = mostly below about 14%; also: read at 38.3 µM for the half of the compounds with a filed dose
FBPA Giardia inh: qHTS Assay for Inhibitors of Fructose-1,6-bisphosphate Aldolase from Giardia Lamblia; Potency, µM (titrated, usually from 59.6 µM), actives largely listed as inhibitors; A8B2U2; hit rate 0.71% among 290,000; purified Giardia FBPA; also: nearly all actives have a fitted effect of over 55% in size
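Giardia FBPA (40 nM reagent) was preincubated 10 min at RT with compound (up to 57.5 uM final), then substrate plus GAPDH/TPI/NAD/arsenate coupling system with diaphorase/resazurin was added; resorufin fluorescence (525/598 nm) was read after 20 min.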
LmPK inhibitor: qHTS Assay for Inhibitors of Leishmania Mexicana Pyruvate Kinase (LmPK). Q27686. purified LmPK, Kinase-Glo ATP luminescence, 1 h. Potency, µM (series often up to 57.5 µM), actives largely listed as inhibitors. hit rate 0.37% among 290,000. AID 1721, 2009
Target sequence (Q27686 whole entry, looked up): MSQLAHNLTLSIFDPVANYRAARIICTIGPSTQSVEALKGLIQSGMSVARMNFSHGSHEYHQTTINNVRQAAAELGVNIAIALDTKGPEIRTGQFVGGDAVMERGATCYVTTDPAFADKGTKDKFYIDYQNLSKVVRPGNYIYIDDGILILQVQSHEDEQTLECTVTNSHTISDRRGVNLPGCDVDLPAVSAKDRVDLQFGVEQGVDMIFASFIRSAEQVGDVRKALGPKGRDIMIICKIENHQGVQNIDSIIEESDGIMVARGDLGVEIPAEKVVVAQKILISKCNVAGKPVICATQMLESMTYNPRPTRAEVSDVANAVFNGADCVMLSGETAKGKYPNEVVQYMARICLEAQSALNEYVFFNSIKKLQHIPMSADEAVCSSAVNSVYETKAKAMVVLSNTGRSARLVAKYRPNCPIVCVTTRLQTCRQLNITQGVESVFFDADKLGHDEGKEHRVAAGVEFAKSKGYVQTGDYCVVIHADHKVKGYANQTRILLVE
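ATP generated from ADP (0.1 mM) and PEP (0.5 mM) by 0.1 nM LmPK over 1 h at room temperature (pH 7.2 imidazole buffer) was detected by coupled luciferase luminescence. Values were normalized to uninhibited and no-enzyme wells.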
Shiga inhibitor: A qHTS for Small Molecule Inhibitors of Shiga Toxin | inhibition, % at 38.7 µM | AID 2315, 2010 | Vero cells, Shiga toxin protein synthesis inhibition reporter | hit rate 9.2% among 290,000; in the data active = inhibition mostly above about 28%, no sharp cut-off; inactive = mostly below about 43%
NS1 inh: qHTS Assay for Inhibitors of Influenza NS1 Protein Function. Potency, µM (titrated, usually from 46.1 µM). hit rate 0.4% among 270,000; calls by dose curve; also: actives are rising curves; nearly all actives have a fitted effect of over 50% in size
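S. cerevisiae expressing influenza A NS1, grown in glucose, washed, then diluted 1:100 into pH 6.0 -URA galactose medium with 23 nl compound. Growth recovery read as OD600; NS1-free strain serves as control.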
Numbers stand for hits; 0 = inactive; ? = inconclusive; - = not tested or not shown; + = active, no number; [ ] = dose if it differs, or a comment. Shown are actives, neighbours in structure and some others; about 14% of the full set was active somewhere. Unless noted, calls follow the shape of the dose curve; as a rule, active = well fitted curve in the direction sought with a large enough effect; inconclusive = small, poorly fitted or top-dose-only effect, or another doubt; inactive = no such curve, though single readings can be large; an effect the other way counts as inactive or inconclusive.

SMILES | CHX counter | FBPA Giardia inh | LmPK inhibitor | Shiga inhibitor | NS1 inh
COc1ccc(C(=O)NCC(=O)N2CCN(c3ccc(Cl)cc3)CC2)cc1 | 0 | 0 | 0 | 0 | 0
CCCS(=O)(=O)c1nc(S(=O)(=O)c2ccc(C)cc2)c(N2CCCC(C)C2)s1 (stereo unspecified) | 0 | - | 0 | 0 | 0
COc1ccccc1C(=O)N/N=C/c1ccc(Cl)s1 | 49 | 0 | 0 | 78 | 0
Cc1cc(Cl)c2oc(C(=O)N(C)CC3CCOCC3)c(C)c2c1 | 38 | 0 | 0 | 71 | 0
CC(=O)c1cc2c(cc1NC(=O)CCc1ccccc1)OCO2 | 24.0 | 0 | 0 | 0 | 0
C=CCOC(=O)NC(CC(=Nc1ccc(OC)cc1)C(=O)OC)c1ccccc1 (stereo unspecified) | - | 0 | - | - | -
C/C(=N/NS(=O)(=O)c1ccc(Br)cc1)c1ccc(NC(=O)c2ccc(C)o2)cc1 | 48 | 0 | 0 | 78 | 0
O=C(COC(=O)c1cccnc1Cl)NCc1cccs1 | 37.2 | 0 | 0 | 0 | -
CS(=O)(=O)N1CCc2cc(C(=O)Nc3ccc(Cl)cc3)ccc21 | 16.8 | 0 | 0 | 0 | 0
Cc1cccc(C(=O)Nc2ccc3c(c2)ncn3C)c1 | 51 | 0 | 0 | 69 | 0
COC(=O)c1ccccc1NC(=O)/C=C/c1ccco1 | 38 | 0 | 0 | 53 | 0
Cc1c(C)n(Cc2ccccc2)c2ccc(C(=O)NCCN3CCOCC3)cc12 | 0 | 0 | 0 | 0 | 0
CC(C)(C)OC(=O)N/N=C\c1ccc(OC(=O)c2ccco2)cc1 | 38.5 | 0 | 0 | 78.9 | -
CO[C@@H]1/C=C\CC(=O)N2CCC[C@@H]2C(=O)OC[C@H](C)C(=O)OC[C@H]1C | - | 0[12.9 µM] | - | - | -
O=c1c2c3c(sc2nc2n1CCC2)CCCC3 | 0 | 0 | 0 | 0 | 0
N#CC(C#N)=C1C=CC=CN1/C(=C\c1ccccc1Cl)C(=O)c1ccccc1 | 0 | ? | 0 | 0 | 0
CC(=O)NCc1c(I)c(NC(C)=O)c(I)c(C(=O)O)c1I | - | 0 | - | - | -
Cc1ccc(NC(=O)Nc2nc3ccccc3s2)cc1NC(=O)Nc1nc2ccccc2s1 | 0 | 0 | 0 | 0 | 0
Cc1nc2ccccc2nc1OCc1cccc(Cl)c1 | 0 | 0 | 0 | 0 | 0
CCOC(=O)C1=C(C)N(c2ccccc2)C(=O)/C1=C\c1ccc(O)c(OC)c1 | 0 | 18µM | ? | 0 | 2.5µM
Cn1cnc2cc(NS(=O)(=O)c3ccc(Br)cc3)ccc21 | 0 | 0 | 0 | 0 | 0
O=C(NC(=S)NCCC1=CCCCC1)c1ccc(Br)o1 | 0 | 0 | 0 | 0 | 0
CCOC(=O)c1c(C)[nH]c(C(=O)O)c1C | 0 | 0 | 0 | 0 | 0
Nc1nn(-c2ccccc2)nc1C(=O)OCc1ccccc1F | 31 | 0 | 0 | 0 | -
Cn1nccc1C(=O)OCC(=O)Nc1nc(-c2ccccc2)cs1 | 24.0 | 0 | 0 | 0 | 0
SMILES | CHX counter | FBPA Giardia inh | LmPK inhibitor | Shiga inhibitor | NS1 inh
COc1ccc2c(c1OC)C(=O)OC2Nc1ccccc1S(=O)(=O)C(F)F (stereo unspecified) | 0 | 0 | 0 | 0 | 0
O=C(CCSc1ccc(Cl)c(Cl)c1)NC12CC3CC(CC(C3)C1)C2 | 27 | 0 | 0 | 0 | 0
CCCn1c(-c2ccc(OC)cc2)nc2ccccc21 | 13.2 | 0 | 0 | 0 | 0
C/C(=N\NC(=O)c1cccc2ccccc12)c1cccnc1 | 0 | 0 | 0 | 0 | 0
COc1ccc(-c2cc3c(=O)n(CC(=O)NCc4ccc(F)cc4)ncn3n2)cc1 | 11 | 0 | 0 | 16 | 0
O=S(=O)(Nc1ccc(O)c2ccccc12)c1cccs1 | 0 | ? | 11µM | 0 | 0
CN=Cc1nc(-c2ccccc2)oc1O | 30 | 0 | ? | + | 0
Cc1cnc(C(=O)Nc2ccc(-n3cnnn3)cc2)cn1 | 0 | 0 | 0 | 0 | 0
Cc1cccc(-n2ncc3c(NCc4ccc5c(c4)OCO5)ncnc32)c1 | 18 | 0 | 0 | 97 | 0
CCS(=O)(=O)N1CCC(C(=O)Nc2cc(C)ccc2O)CC1 | 0 | 0 | 0 | 0 | 0
COc1cccc(Nc2nc(-c3cccc(N4C(=O)c5ccccc5C4=O)c3)cs2)c1 | 33.2 | 0 | 0 | 0 | ?
CSc1ccccc1NC(=O)c1cnccn1 | 21 | 0 | 0 | 0 | 0
COc1ccc(-c2cn3cccnc3n2)cc1NC(=O)CC(C)C | 0 | 0 | 0 | 0 | 0
CN(C)c1cccc(C(=O)n2cc(C(=O)c3cc(F)ccc3O)cn2)c1 | 0 | 0 | 0 | 97 | 0
CC1=Nn2c(nc3sc4c(c3c2=O)CCCC4)SC1 | 23.9 | 0 | 0 | 0 | 0
CC(C)(C)C(=O)NC(=S)Nc1ccc(Cl)c(C(=O)O)c1 | 0 | 0 | 0 | 0 | -
COc1cc(-c2n[nH]c(=S)n2-c2cccc(C(F)(F)F)c2)cc(OC)c1OC | 0 | 0 | ? | 0 | ?
CCSc1nsc(NC(=O)Nc2ccccc2F)n1 | 32.6 | 0 | 0 | 29.9 | 0
CC(=O)c1c(C)[nH]c(C(=O)COC(=O)C2CC2)c1C | 0 | 0 | 0 | 0 | -
Cc1ccc(S(=O)(=O)N2CCC(C(=O)Nc3nnc(-c4ccco4)s3)CC2)cc1 | 0 | 0 | 0 | 0 | 0
O=C(O)CN1C(=O)/C(=C\c2cc(Br)ccc2OCc2ccc([N+](=O)[O-])cc2)SC1=S | 0 | 0 | 0 | 0 | 0
O=c1c(O)c(-c2ccc(O)c(O)c2)oc2ccccc12 | - | 0 | - | - | -
Cc1cc2nc3c(nc2cc1C)CCCC3 | 59 | 0 | 0 | 108 | 0
COc1ccccc1CNS(=O)(=O)c1ccc2c(c1)CC(=O)N2C | 0 | 0 | 0 | 0 | 0
CCC(=O)c1cc(F)c(N2CCN(C(=O)c3ccco3)CC2)cc1C | 24 | 0 | 0 | 45 | 0
SMILES | CHX counter | FBPA Giardia inh | LmPK inhibitor | Shiga inhibitor | NS1 inh
Cc1cccc(N2CCN(C(=O)CN3C(=O)C4CC=CCC4C3=O)CC2)c1C (stereo unspecified) | 0 | 0 | 0 | 76 | -
Nc1ccc(C(=O)OCc2nc3c(ccc4ccccc43)[nH]2)cc1 | 25 | 0 | 0 | 80 | 0
CC(=O)Oc1ccc(C(=O)Nc2cccnc2)cc1 | 0 | 0 | 0 | 0 | 0
CC(NC(=O)c1ccccc1NC(=O)c1ccco1)C(=O)O (stereo unspecified) | 76 | 0 | 0 | 138 | 0
CCCCCOC(=O)C1=C(C)NC(=O)NC1c1ccc(OC)cc1 (stereo unspecified) | 0 | 0 | 0 | 0 | ?
CCc1ccc(NC(=O)CC2C(=O)Nc3c2c(=O)n(C)c(=O)n3C)cc1 (stereo unspecified) | 0 | 0 | 0 | 0 | 0
N#C/C(=C\c1ccccc1Br)C(=O)NC1CC1 | 0 | - | 0 | 0 | 0
O=C(O)c1cnn(-c2nc(-c3ccc(F)cc3)cs2)c1C(F)(F)F | 0 | ? | 0 | 73 | 0
COC(=O)CSc1nc(C)cc(C)c1C#N | 0 | 0 | 0 | 0 | 0
CCC(=O)c1c[nH]c(C(=O)NCCc2ccccn2)c1 | 25.6 | 0 | 0 | 0 | 0
CC(C)c1onc(C(=O)NCCc2ccccc2)c1[N+](=O)[O-] | 53 | 0 | 0 | 82 | -
O=C(Cc1cccs1)Nc1ccccc1F | 18.2 | 0 | 0 | 0 | 0
